For 29 molecules, growth results are on record in PubChem BioAssay (NCI).

The panel holds about 83,000 compounds, 20% with a hit somewhere; the sample as a whole holds those more often.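 Compound tested at a single concentration for 48 hours in 96-well plates; a percent growth value below 10 was scored as active.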 Values without a mark were called inactive. Calls of active or inactive are those of the source.

Among the test systems are T-47D breast; BT-549 breast; MDA-MB-435 melanoma; SW-620 colon; MCF7 breast; HCT-116 colon; HCC-2998 colon; KM12 colon.
What all share (assay): NCI-60 one-dose screen, 48 h (100 = growth as untreated, 0 = no growth, -100 = all killed)
Holding throughout (conditions): 10 µM unless noted

`COc1ccc(-c2nnc3n(C)c(=O)c4ccccc4n23)cc1N`: the growth in the assay on T-47D breast is 24.2%; in the assay with BT-549 breast, 31.2%; in the assay with MDA-MB-435 melanoma, -19.6% (active); in the assay on SW-620 colon, 20.3%; in the assay on MCF7 breast, 18.6%; with HCT-116 colon it was 20.2%. Also, the growth in the assay with HCC-2998 colon was 49.7%; with KM12 colon, 28.3%.

As for `CN1CCN(c2ccc(C(=O)Nc3cccc(C#Cc4cccc5[nH]nc(N)c45)c3)cc2C(F)(F)F)CC1`, the growth was -48.3% (active) with T-47D breast; 71.4% with BT-549 breast; -88.8% (active) in the assay on MDA-MB-435 melanoma; -73.5% (active) with SW-620 colon; -71.6% (active) in the assay on MCF7 breast; -83.4% (active) in the assay with HCT-116 colon. Moreover, the values for the growth in the assay on HCC-2998 colon and in the assay with KM12 colon were -75.1% (active) and -57% (active), respectively.

With `CCCCCCCCCCCCCCCCCCOc1ccccc1CC(=O)OCC[N+]1(C)CCCC1`, the growth is 62% in the assay on T-47D breast; 67% in the assay on BT-549 breast; 23.4% with MDA-MB-435 melanoma; 21.4% with SW-620 colon; 32.3% in the assay on MCF7 breast; 29.2% with HCT-116 colon. Further, the growth was 3.99% (active) in the assay with HCC-2998 colon and 13.3% in the assay on KM12 colon.

Turning to `COc1cc(/C=C\c2cc(/C=C\c3ccc(O)c(OC)c3)n(C(=O)COc3ccc(Cl)cc3Cl)n2)ccc1O`, the growth was 15% with T-47D breast; 1.41% (active) in the assay on BT-549 breast; -12.1% (active) in the assay on MDA-MB-435 melanoma; 16.7% in the assay on SW-620 colon; 4.21% (active) in the assay with MCF7 breast; 3.48% (active) in the assay with HCT-116 colon. In addition, the growth with HCC-2998 colon is 38.5%; in the assay with KM12 colon, 9.93% (active).

For the molecule `COC(=O)c1ccc2c(c1)C(=O)c1c-2n(CCCN)c(=O)c2cc([N+](=O)[O-])ccc12`, the growth is -80.3% (active) in the assay with T-47D breast; -100% (active) in the assay on BT-549 breast; -90.9% (active) in the assay with MDA-MB-435 melanoma; -100% (active) in the assay with SW-620 colon; -87.8% (active) with MCF7 breast; -100% (active) with HCT-116 colon. In addition, the growth with HCC-2998 colon is -94.9% (active); in the assay with KM12 colon, -97.2% (active).

With `Fc1ccc2[nH]cc(-c3nonc3-c3c[nH]c4ccc(Br)cc34)c2c1`, the growth in the assay on T-47D breast is 3.33% (active); in the assay on BT-549 breast, 55.5%; in the assay on MDA-MB-435 melanoma, 47.5%; in the assay with SW-620 colon, 28.5%; with MCF7 breast, 12.6%; in the assay with HCT-116 colon it was 20.2%. Moreover, the growth in the assay with HCC-2998 colon was 2.9% (active); in the assay on KM12 colon, 7.15% (active).

As to `OCCOCCN(Cc1ccccn1)Cc1cc(I)cc(I)c1O`, the growth in the assay with T-47D breast was 93.9%; in the assay with BT-549 breast, 81.6%; in the assay with MDA-MB-435 melanoma, 102%; in the assay with SW-620 colon it was 95.5%; with MCF7 breast it was 76%; with HCT-116 colon it was 73.4%. Further, the growth is 111% in the assay on HCC-2998 colon and 91.3% in the assay with KM12 colon.

With `Cc1nc2ncnc(Cl)c2[nH]1`, the growth in the assay on T-47D breast was 95.7%; in the assay with BT-549 breast it was 105%; in the assay on MDA-MB-435 melanoma, 105%; in the assay on SW-620 colon, 103%; with MCF7 breast it was 91.3%; with HCT-116 colon it was 84.3%. Moreover, the growth in the assay on HCC-2998 colon is 98.6%; in the assay on KM12 colon it was 102%.

Consider `C[C@]12CC[C@@H]3c4ccc(O)c([N+](=O)[O-])c4CC[C@H]3[C@@H]1CCC2=O`, for which the growth in the assay with T-47D breast was 115%; in the assay on BT-549 breast, 78.3%; in the assay on MDA-MB-435 melanoma it was 95.4%; in the assay on SW-620 colon, 100%; with MCF7 breast, 112%; in the assay on HCT-116 colon, 105%. Further, the growth was 94.1% with HCC-2998 colon and 91.1% in the assay with KM12 colon.

Consider `C=CCn1c(SCC(=O)Nc2ccc(C(=O)/C=C/c3ccc(Cl)cc3)cc2)nnc1-c1cc(-c2ccc(S(N)(=O)=O)cc2)nc2ccccc12`, for which the growth was 81.8% in the assay on T-47D breast; 80.5% in the assay with BT-549 breast; 76.1% in the assay with MDA-MB-435 melanoma; 100% in the assay on SW-620 colon; 38.6% in the assay with MCF7 breast; -31.5% (active) in the assay with HCT-116 colon. The figures for the growth in the assay with HCC-2998 colon and in the assay on KM12 colon were 101% and 87.2%, respectively.

With `COc1ccc2nc(NC(=O)CSc3nnc4n3S(=O)(=O)c3ccccc3N4C)sc2c1`, the growth is 99.2% in the assay with T-47D breast; 113% in the assay with BT-549 breast; 113% with MDA-MB-435 melanoma; 107% in the assay with SW-620 colon; 96.6% in the assay with MCF7 breast; 97.1% in the assay on HCT-116 colon. Further, the growth in the assay on HCC-2998 colon is 108%; in the assay with KM12 colon, 111%.

In the case of `COc1ccc2cc(-c3ccc(NC(C)=O)c(=O)o3)ccc2c1`, the growth in the assay with T-47D breast is 87.3%; with BT-549 breast, 101%; with MDA-MB-435 melanoma it was 107%; in the assay on SW-620 colon it was 96.6%; with MCF7 breast, 89.9%; in the assay on HCT-116 colon, 90.3%. In addition, the growth in the assay on HCC-2998 colon is 102%; in the assay with KM12 colon, 97%.

Consider `Fc1cc2c(cc1Cl)N(c1ncnc3ccc(-c4cnc5[nH]ncc5c4)cc13)CC2`, for which the growth with T-47D breast is 17.8%; with BT-549 breast, 62.8%; in the assay with MDA-MB-435 melanoma it was 74.1%; in the assay with SW-620 colon, 80.2%; in the assay on MCF7 breast, 30.9%; in the assay with HCT-116 colon, 70.3%. Further, the growth with HCC-2998 colon was 69.1%; in the assay with KM12 colon, 77.8%.

For `COc1ccc(-c2csc(N(C(=O)N3CCN(c4cc5c(cc4F)c(=O)c(C(=O)O)cn5C4CC4)CC3)c3ccccc3)n2)cc1`, the growth was 17.1% in the assay on T-47D breast; -4.67% (active) in the assay on BT-549 breast; 16.9% in the assay on MDA-MB-435 melanoma; 17.4% in the assay with SW-620 colon; 8.74% (active) in the assay on MCF7 breast; 6.33% (active) with HCT-116 colon. Besides, the growth was 24.1% in the assay with HCC-2998 colon and 5.96% (active) with KM12 colon.

On to `COc1ccc(C2c3sc4c(F)cccc4c3Oc3nc[nH]c(=O)c32)cc1` (stereo not drawn), for which the growth with T-47D breast is 70.5%; in the assay with BT-549 breast, 84.6%; in the assay on MDA-MB-435 melanoma, 82.1%; in the assay with SW-620 colon it was 89.7%; with MCF7 breast, 45.7%; with HCT-116 colon, 79.9%. The growth in the assay on HCC-2998 colon was 91.7%; in the assay on KM12 colon it was 81.7%.

In the case of `CCc1n(Cc2ccc3ccccc3c2)cc[n+]1Cc1ccc2ccccc2c1`, the growth with T-47D breast is -10.2% (active); in the assay on BT-549 breast it was -2.05% (active); in the assay on MDA-MB-435 melanoma, -22.1% (active); with SW-620 colon, 16%; in the assay with MCF7 breast, 2.44% (active); with HCT-116 colon, 4.69% (active). In addition, the growth with HCC-2998 colon is -6.82% (active); in the assay on KM12 colon, -52.2% (active).

For `COC(=O)/C(CCC=C(C)C)=C1\[C@@H](OC(C)=O)C[C@@]2(C)[C@H]1C[C@@H](O)[C@H]1[C@@]3(C)CC[C@H](NCCN)[C@@H](C)[C@@H]3CC[C@@]12C`, the growth is 83.2% in the assay on T-47D breast; 84.8% with BT-549 breast; 93.6% in the assay on MDA-MB-435 melanoma; 85.4% with SW-620 colon; 72.3% with MCF7 breast; 36.8% with HCT-116 colon. Also, the growth in the assay with HCC-2998 colon is 91.3%; with KM12 colon, 88.9%.

Consider `COc1ccc(C/C(C)=C(/c2ccc(OCCN3CCCCC3)cc2)c2ccc(OC(=O)NCc3ccccc3)cc2)cc1`, for which, in the assay on HCC-2998 colon, the growth is -92.5% (active).

`COC(=O)c1cc(-c2ccc(OC)cc2)[nH]c1N/N=C/c1c(Cl)cccc1Cl`: the growth in the assay on HCC-2998 colon is 67.4%.

`Cn1c(O)c(C=NCCN=Cc2c(O)n(C)c(=O)n(C)c2=O)c(=O)n(C)c1=O`: the growth in the assay on T-47D breast is 96.1%; in the assay with BT-549 breast, 118%; in the assay with MDA-MB-435 melanoma, 93.7%; in the assay with SW-620 colon it was 107%; with MCF7 breast it was 108%; with HCT-116 colon, 81.1%. Also, the growth with KM12 colon is 98.7%.

For the molecule `CN1C(=O)N(C)C2Nn3c(s/c(=C\c4ccc(C(F)(F)F)cc4)c3=O)=NC21` (stereo not drawn), the growth was 107% with T-47D breast; 113% in the assay with BT-549 breast; 91.4% with MDA-MB-435 melanoma; 101% in the assay on SW-620 colon; 92% in the assay on MCF7 breast; 107% with HCT-116 colon. Also, the growth with KM12 colon is 99.7%.

Take `Cc1ccc(C2=Nc3c(N)ncnc3NC(c3ccc4c(c3)OCO4)C2)cc1` (stereo not drawn): the growth with T-47D breast was 70.5%; with BT-549 breast, 61.4%; with MDA-MB-435 melanoma, -34.5% (active); with SW-620 colon, 18.3%; with MCF7 breast it was 25.9%; in the assay on HCT-116 colon, 47%. For the same molecule, in the assay on KM12 colon, the growth is 35.3%.

`O=C(OCc1ccc2c(Cl)cc(Cl)c(O)c2n1)n1cncn1`: the growth was 36.1% with T-47D breast; 50.4% in the assay with BT-549 breast; 27.9% with MDA-MB-435 melanoma; 24.7% in the assay on SW-620 colon; 23.2% in the assay with MCF7 breast; 30.1% in the assay with HCT-116 colon. Further, the growth in the assay on KM12 colon is 21.8%.

As to `N#Cc1c(NC(=O)c2ccccc2)sc2c1CCC(=O)C2`, the growth is -24.8% (active) with T-47D breast; 16.2% in the assay with BT-549 breast; 2.87% (active) in the assay with MDA-MB-435 melanoma; 11.6% in the assay on SW-620 colon; 4.73% (active) in the assay with MCF7 breast; 5.81% (active) with HCT-116 colon. Also, the growth in the assay with KM12 colon is 8.5% (active).

Consider `O=Nc1c(-c2c(O)[nH]c3ncccc23)[nH]c2ccccc12`, for which the growth in the assay on T-47D breast is 49.1%; in the assay with BT-549 breast, 45.2%; in the assay on MDA-MB-435 melanoma, 72.6%; in the assay on SW-620 colon, 62.8%; in the assay with MCF7 breast, 67.8%; in the assay on HCT-116 colon, 36.9%. Besides, in the assay on KM12 colon, the growth is 15%.

Take `CC(C)CCNC(=O)Cn1cccc(NC(=O)OCc2ccccc2)c1=O`: the growth in the assay on T-47D breast is 104%; with BT-549 breast, 110%; with MDA-MB-435 melanoma it was 115%; in the assay on SW-620 colon, 108%; in the assay on MCF7 breast, 95.1%; in the assay with HCT-116 colon, 110%. Further, the growth with KM12 colon was 107%.

As to `COc1cc(CNS(=O)(=O)c2ccc(C)cc2)ccc1OCc1cn(-c2ccc(F)cc2)nn1`, the growth in the assay on T-47D breast is 53.7%; in the assay on BT-549 breast, 83.6%; in the assay with MDA-MB-435 melanoma it was 94.4%; in the assay with SW-620 colon it was 98.6%; in the assay with MCF7 breast, 85.9%; in the assay with HCT-116 colon it was 83.6%. Moreover, the growth with KM12 colon is 97.6%.

`O=C1Nc2ccccc2/C1=C\c1nc(-c2ccccc2)n2ccccc12`: the growth with T-47D breast is 43.1%; with BT-549 breast, 85.5%; in the assay on MDA-MB-435 melanoma, 90.5%; with SW-620 colon, 103%; in the assay on MCF7 breast, 52.9%; with HCT-116 colon it was 76.3%. In the assay with KM12 colon, the growth was 74.3%.

Regarding `CCOC(=O)C1=C(NC)OCC1=O`, the growth with T-47D breast was 110%; in the assay with BT-549 breast, 102%; in the assay on MDA-MB-435 melanoma, 110%; in the assay with SW-620 colon, 100%; with MCF7 breast, 103%; with HCT-116 colon, 108%. Also, the growth in the assay with KM12 colon was 105%.
